# Records with an inconclusive call do not appear. A number with no mark means an inactive call. The source made the active and inactive calls. Calls come from the whole dose curve; as a rule, active = well fitted activation curve with a large enough effect; inconclusive = small, poorly fitted or top-dose-only effect; inactive = flat fitted curve, though single readings scatter.
# Molecular target: Cellular tumor antigen p53 (Homo sapiens) (UniProt P04637)
# Experiment: Primary qHTS for small molecule compounds that upregulate eGFP-tagged delta133p53alpha (in C-terminal) cells. (AID 2060324);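 for GFP increase (activation): 0% = DMSO wells and 100% = 57.5 µM 5-azacytidine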
# Conditions: NCI-H358 delta133p53alpha-eGFP (C-terminal tag), GFP fluorescence imaging, 24 h; series mostly up to 57.5 µM; GFP increase (activation): at the top concentration
# Summary of the method: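 C-terminal eGFP-tagged delta133p53alpha NCI-H358 line; dox-induced (100 ng/ml, 24 h) then plated without dox; compounds pinned in titration, 24 h 37 °C/5% CO2; PFA fix, Hoechst nuclei; GFP by LSC.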
# Potency is the fitted concentration of half-maximal effect.
# Sequence of Cellular tumor antigen p53 (Homo sapiens) (P04637 whole entry, looked up): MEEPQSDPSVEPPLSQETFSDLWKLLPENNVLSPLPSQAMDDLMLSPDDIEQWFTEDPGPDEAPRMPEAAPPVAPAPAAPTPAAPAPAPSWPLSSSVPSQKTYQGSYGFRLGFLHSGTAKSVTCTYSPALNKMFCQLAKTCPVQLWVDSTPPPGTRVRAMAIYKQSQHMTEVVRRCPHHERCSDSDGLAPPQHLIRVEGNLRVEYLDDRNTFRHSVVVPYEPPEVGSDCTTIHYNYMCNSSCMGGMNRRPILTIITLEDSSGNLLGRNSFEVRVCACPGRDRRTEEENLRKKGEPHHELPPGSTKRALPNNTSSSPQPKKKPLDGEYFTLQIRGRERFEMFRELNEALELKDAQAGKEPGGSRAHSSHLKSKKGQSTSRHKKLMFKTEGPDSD
SMILES,GFP increase (activation),Potency
O=P1(N(CCCl)CCCl)NCCCO1 (stereo not given),-2.08%,
O=c1[nH]c2ccccc2n1CCCN1CCC(n2c(=O)[nH]c3cc(Cl)ccc32)CC1,0.805%,
NC1CC1c1ccccc1 (stereo not given),-8.87%,
NC(=O)c1cc(N2CC2)c([N+](=O)[O-])cc1[N+](=O)[O-],-7.95%,
C[C@]12Cc3cn4c(nc3C=C1CCC1C2CC[C@@]2(C)[C@H]1CC[C@@]2(O)C#N)nc1ccccc14 (stereo not given in full),,30.1 µM (active)
CCOC(=O)c1ncn2c1[C@@H]1CCCN1C(=O)c1cc(OC)ccc1-2,-4.69%,
CC(C)NP(=O)(NC(C)C)OP(=O)(NC(C)C)NC(C)C,-6.59%,
O=C1C=CC(=O)C=C1,-3.94%,
CC(C)c1cccc(C(C)C)c1O,-8.31%,
NCCc1c[nH]c2ccc(C(N)=O)cc12,0.719%,
CC(C)=CCOc1c2occc2cc2ccc(=O)oc12,-14.5%,
C[N+](C)(C)CC#CCN1CCCC1=O,-3.97%,
O=[N+]([O-])c1ccc2nc(N3CCNCC3)ccc2c1,13.1%,
CC(=O)c1c(O)c(C)c(O)c(Cc2c(O)c3c(c(C(=O)/C=C/c4ccccc4)c2O)OC(C)(C)C=C3)c1O,-8.15%,
CCCN1CCO[C@@H]2c3cc(O)ccc3OC[C@H]21,-2.78%,
O=S1(=O)N(CCN2CC=C(c3c[nH]c4cc(F)ccc34)CC2)c2cccc3c2N1CCC3,2.62%,
CN1CC[C@@]2(C)c3cc(O)ccc3N(C)C12 (stereo not given in full),0.308%,
COc1ccc(C(=O)N2CCCC2=O)cc1,-0.299%,
C[N+]1(C)C2CCC1CC(OC(=O)c1c[nH]c3ccccc13)C2 (stereo not given),-16.9%,
O=[N+]([O-])c1cc(O)c(O)c([N+](=O)[O-])c1,-16.2%,
CN1CC[C@@]2(C)c3cc(OC(=O)Nc4ccccc4)ccc3N(C)[C@@H]12,-2.32%,
NCCc1ccc(O)cc1,0.0491%,
Cn1c(CCCC(=O)O)nc2cc(N(CCCl)CCCl)ccc21,1.47%,
Cc1cccc(C)c1NC(=O)CN1CCCC1=O,-9.48%,
CNCC(O)c1ccc(O)cc1 (stereo not given),1.82%,
NCC1(CC(=O)O)CCCCC1,2.1%,
Cc1ncc(CNC(=O)N(CCCl)N=O)c(N)n1,-10.1%,
CN(C(=O)Cc1ccc(Cl)c(Cl)c1)C(CN1CCCC1)c1cccc(OCC(=O)O)c1 (stereo not given),-1.95%,
O=C(O)c1nn(Cc2ccc(Cl)cc2Cl)c2ccccc12,-11.7%,
c1ccc2c(c1)OCC(C1=NCCN1)O2 (stereo not given),,30.1 µM (active)

# Source: PubChem BioAssay (NCATS)
